# Screening results deposited in PubChem by National Center for Advancing Translational Sciences (NCATS).
# IL-1B inflam inh: blocks inflammasome-driven IL-1 beta release; AID 743279; actives 4.7% (n = 360,000); activity change, % at 57.5 µM; THP-1 LPS/ATP IL-1B secretion, AlphaLISA, 16 h; active compounds read low; in the data active = activity change below about -50%; inconclusive = mostly about -30% to -49%
#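 Secreted IL-1B measured by AlphaLISA bead assay after 16 h compound exposure of THP-1 cells; compounds (final up to 57.5 uM) added 1 h before LPS (250 ng/mL) and ATP (1.25 mM) stimulation; lower signal means less secretion.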
# DT40 TDP1 no CPT: qHTS for Inhibitors of human tyrosyl-DNA phosphodiesterase 1 (TDP1): qHTS in cells in absence of CPT; Potency, µM (top dose mostly 46.2 µM), inactives show at the top dose activity change, negative = growth inhibition, usual class: inhibitors; AID 686978, 2013; DT40 Tdp1-/- hTDP1 cells, no CPT, ATP luminescence, 48 h; actives 15% (n = 420,000); note: potency is the fitted concentration of half-maximal effect; nearly all actives have a fitted effect of over 55% in size
#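 A cellular qHTS used chicken DT40 cells lacking endogenous Tdp1 but carrying stably transfected human TDP1. Compounds were applied without camptothecin, and cell growth kinetics were judged by ATP-dependent luminescence after ≥48 hr.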
# HT1080NT lethal: kills 2HG-producing HT-1080-NT fibrosarcoma cells. actives 1.6% (n = 360,000). Potency, µM (doses to about 46.1 µM), without a hit: at the highest dose activity, negative = less viability, actives largely listed as cytotoxic. HT-1080-NT fibrosarcoma viability, CellTiter-Glo ATP luminescence, 48 h. AID 686970;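 note: NT is the 2HG producing partner of a matched IDH1 knockdown line; potency is the fitted concentration of half-maximal effect; 0% = DMSO-treated cells and -100% = media-only wells without cells; nearly all actives have a fitted effect of over 55% in size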
#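 A 48-hour cytotoxicity screen used HT-1080-NT cells plated 2 hours before compound delivery. ATP-based CellTiter-Glo luminescence measured viability, normalized to DMSO and no-cell controls.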
# HT1080 IDH1KD tx: HT-1080 IDH1 knockdown cell toxicity (counter line); HT-1080 IDH1 knockdown viability, ATP luminescence, 48 h; Potency, µM (top dose mostly 46.1 µM), for inactives: top-dose activity, negative = toxicity, usual class: cytotoxic; actives 2% (n = 360,000); AID 686971;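 note: potency is the fitted concentration of half-maximal effect; 0% = DMSO wells and -100% = cell-free medium wells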
#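 IDH1KD HT-1080 cells, 750/well, RPMI + 5% FBS; compound pinned after 2 h settling; 48 h, 37 °C; CellTiter-Glo luminescence; % activity normalised to DMSO and no-cell wells; curves fitted, classed by r2 and efficacy.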
# DT40 TDP1 CPT: DT40-hTDP1 cell growth loss with CPT. chicken DT40 Tdp1-/-;hTDP1 cells + 20 nM CPT, ATP luminescence, 48 h. Potency, µM (highest dose often 46.2 µM), inactives show top-dose activity change, negative = growth inhibition, usual class: inhibitors. actives 12% (n = 420,000); note: potency is the fitted concentration of half-maximal effect; nearly all actives have a fitted effect of over 55% in size
#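 Chicken DT40 Tdp1-/- cells complemented with human TDP1, 400 cells/well, exposed to compounds plus 20 nM camptothecin for at least 48 h at 37 C; viability read as ATP content by CellTiter-Glo luminescence.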
# Active calls of the source: *; ? = inconclusive; . = not tested or not shown. Only some compounds are listed: those with a hit (about 19% of all), similar ones and a draw of the others. Unless noted, calls come from the whole dose curve; as a rule, active = well fitted curve in the direction sought with a large enough effect; inconclusive = small, poorly fitted or top-dose-only effect, or another doubt; inactive = no such curve, though single readings can be large; an effect the other way counts as inactive or inconclusive. Unless noted, % is set by controls: 0 for no effect and ±100 for the full control effect.
SMILES,IL-1B inflam inh,DT40 TDP1 no CPT,HT1080NT lethal,HT1080 IDH1KD tx,DT40 TDP1 CPT
CCN(C[C@H]1N[C@@](C)(C(=O)OC)[C@H]2C(=O)N(Cc3ccccc3)C(=O)[C@@H]12)C(=O)c1ccc(C(C)(C)C)cc1,-10,16µM*,-20%,-10%,?
Cc1ccc(N(C)C(=O)CCS(=O)(=O)c2cc3c(cc2Cl)NC(=O)CO3)cc1,-1,-22%,-5%,-9%,-22%
CCOc1cc(C(=O)Nc2ccc3c(c2)OCO3)ccc1OCCOc1ccccc1Cl,1,-16%,-6%,?,-4%
CN(C)S(=O)(=O)N1CCC(Oc2ccc(C(=O)N3CCCCCC3)cc2)CC1,6,13µM*,-1%,-15%,23µM*
O=C(NCCc1c[nH]c2ccccc12)C(=O)NCC1OCCCN1S(=O)(=O)c1ccc(F)cc1 (configuration not stated),0,?,-13%,-8%,18µM*
CC(NC(=O)c1ccc(F)cc1F)C1CC2CCC1C2 (configuration not stated),1,-14%,-2%,2%,5%
O=C1CCN(S(=O)(=O)c2ccccc2)CCN1CCOCc1ccc(C(F)(F)F)cc1,35,13µM*,-1%,-2%,?
Cc1ccc(Cl)cc1-c1cc(C(=O)N2CCc3ccccc3C2)[nH]n1,?,?,-2%,-7%,16µM*
Cc1nc([N+](=O)[O-])c(C(=O)OCc2ccccc2Br)n1C,28,?,-10%,-3%,-19%
CO[C@H]1C=CO[C@@]2(C)Oc3c(C)c(O)c4c(O)c(cc(O)c4c3C2=O)NC(=O)/C(C)=C\C=C/[C@H](C)[C@H](O)[C@@H](C)[C@@H](O)[C@@H](C)[C@H](OC(C)=O)[C@@H]1C,.,-12%,.,.,-4%
CCCCn1c(=N)c(C(=O)NC2CCCCC2)cc2c(=O)n3cccc(C)c3nc21,.,0%,.,.,6%
Cc1ccc(S(=O)(=O)N2C[C@@H]3[C@H]4CC[C@H](C4)[C@@H]3[C@@H](C)[C@@H]2c2ccco2)cc1,70,?,-13%,-28%,?
O=C1C2CC=CCC2C(=O)N1c1ccc(NCCc2ccccc2)c([N+](=O)[O-])c1 (configuration not stated),18,23µM*,5%,-1%,?
N#C/C(=C/c1ccc(N2CCOCC2)o1)c1ccc(Br)cc1,-106*,15µM*,?,?,9.2µM*
COc1ccc(-c2nc(NC(=O)CCNC(=O)c3ccco3)sc2C)cc1,-2,18µM*,-5%,-2%,23µM*
CC(=O)CCC1C2C(O)C(C(C)C)C(OC(=O)/C=C/c3ccccc3)CC12C (configuration not stated),8,26µM*,1%,-15%,18µM*
COc1cc2c(cc1OC)C1(NCC2)C(=O)Nc2ccccc21 (configuration not stated),-6,11%,3%,-21%,-12%
O=C(NC1CCCC1)C(c1ccco1)N1CCC(O)(c2ccc(Cl)cc2)CC1 (configuration not stated),-6,18µM*,9%,7%,23µM*
Cc1ccc(C)c(CN2C(=O)C(O)(c3c[nH]c4ccccc34)c3ccccc32)c1 (configuration not stated),.,23µM*,.,.,29µM*
CC(C)CCOc1ccc(Cl)cc1CN1CCOCC1,3,?,-13%,-10%,?
CCOC(=O)c1c(-c2ccc(F)cc2)csc1/N=C/N(C)C,-87*,-9%,3%,-11%,-13%
